The record followed here is PubChem BioAssay (NCATS).

Structures are written as SMILES. Results filed as inconclusive are left out. Calls of active or inactive are those of the source. Calls follow the shape of the dose curve; as a rule, active = well fitted inhibition curve with a large enough effect; inconclusive = small, poorly fitted or top-dose-only effect; inactive = flat fitted curve, though single readings scatter.

Experiment in all cases: qHTS profiling for inhibitors of Plasmodium falciparum proliferation (AID 504749); also: nearly all actives have a fitted effect of over 60% in size
What all share (conditions): P. falciparum in erythrocytes, SYBR Green DNA, 72 h; series mostly up to 28.7 µM

One assay deals with N140. The essentials: (§1)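 SYBR Green fluorescence (ex 485 nm, em 535 nm) reports parasite DNA after 72 h compound exposure of infected red cells at 0.3% parasitemia, 2.5% hematocrit; signal normalized to 0.29 uM artemisinin and vehicle wells.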
In a further assay the test system is P93_24. The essentials:
as §1

In another assay the test system is P94_40. The essentials:
as §1

The next assay deals with PAD. The procedure, abridged: as §1
Another assay concerns PC15. The essentials:
as §1

The test system of another assay is PC26. The procedure, abridged: as §1
A further assay relates to PC49. The essentials: as §1
In a further assay the test system is SC27B. The essentials:
as §1

For a further assay, the system named is TAB109. The essentials: as §1
The subject of the next assay is TAB113. The essentials: as §1
Potency is read from the fitted curve at half-maximal effect.

With `CCCc1cc(C(N)=S)ccn1`, the Potency result in the assay on N140, in the assay with P93_24, with P94_40, in the assay with PAD, in the assay on PC15 and in the assay on PC26 was “inactive” each time. The Potency result in the assay on PC49, with SC27B, in the assay on TAB109 and in the assay with TAB113 was “inactive” each time.

On to `Nc1nc(N)nc(-c2cc(Cl)ccc2Cl)n1`, for which the Potency result in the assay with N140, in the assay with P93_24, in the assay with P94_40, in the assay with PAD, in the assay on PC15 and with PC26 was “inactive” each time. In addition, the Potency entry with PC49, in the assay on SC27B, in the assay on TAB109 and in the assay on TAB113 was “inactive” each time.

With `CCc1c2c(nc3ccc(OC(=O)N4CCC(N5CCCCC5)CC4)cc13)-c1cc3c(c(=O)n1C2)COC(=O)[C@]3(O)CC`, the Potency result with N140, with P93_24, with P94_40, in the assay on PAD, with PC15 and with PC26 was “inactive” in each case. The Potency entry with PC49, in the assay with SC27B, in the assay on TAB109 and in the assay with TAB113 was “inactive” throughout.

`CN1CCN(c2c(F)cc3c(=O)c(C(=O)O)cn(CCF)c3c2F)CC1`: the Potency result with N140, with P93_24, in the assay on P94_40, with PAD, with PC15 and with PC26 was “inactive” throughout. For the same compound, the Potency entry in the assay on PC49, in the assay with SC27B, with TAB109 and with TAB113 was “inactive” each time.

For the compound `CNNCc1ccc(C(=O)NC(C)C)cc1`, the Potency entry with N140, with P93_24, with P94_40, in the assay on PAD, in the assay on PC15 and in the assay on PC26 was “inactive” throughout. In addition, the Potency entry with PC49, with SC27B, with TAB109 and in the assay with TAB113 was “inactive” each time.

`S=P(N1CC1)(N1CC1)N1CC1`: the Potency entry with N140, in the assay on P93_24, in the assay on P94_40, in the assay with PAD, with PC15 and in the assay on PC26 was “inactive” each time. Moreover, the Potency result with PC49, in the assay on SC27B, in the assay on TAB109 and with TAB113 was “inactive” in each case.

Regarding `Cc1cccc(Nc2ccncc2S(=O)(=O)NC(=O)NC(C)C)c1`, the Potency entry in the assay on N140, with P93_24, with P94_40, in the assay with PAD, in the assay with PC15 and in the assay with PC26 was “inactive” each time. Also, the Potency result in the assay on PC49, with SC27B, in the assay on TAB109 and in the assay on TAB113 was “inactive” each time.

For the compound `N=C(N)c1ccc(OCCCCCOc2ccc(C(=N)N)cc2)cc1`, the Potency was 1000 nM (active) with N140; 631 nM (active) in the assay with P93_24; 1410 nM (active) with P94_40; 1410 nM (active) in the assay on PAD; 355 nM (active) with PC15; 953 nM (active) in the assay with PC26. In addition, the Potency was 708 nM (active) in the assay with PC49, 1120 nM (active) in the assay with SC27B, 1580 nM (active) in the assay on TAB109 and 1410 nM (active) in the assay on TAB113.

For `NCCCC(O)(P(=O)(O)O)P(=O)(O)O`, the Potency result in the assay on N140, in the assay with P93_24, with P94_40, in the assay on PAD, in the assay with PC15 and with PC26 was “inactive” each time. Besides, the Potency entry in the assay with PC49, in the assay on SC27B, in the assay on TAB109 and in the assay on TAB113 was “inactive” in each case.

As for `COc1cc(NCc2ccc3nc(N)nc(N)c3c2C)cc(OC)c1OC`, the Potency in the assay on N140 was 447 nM (active); in the assay with P93_24, 398 nM (active); in the assay on P94_40, 891 nM (active); in the assay on PAD it was 316 nM (active); with PC15, 316 nM (active); in the assay on PC26, 675 nM (active). Moreover, the Potency in the assay on PC49 was 501 nM (active); in the assay on SC27B, 2240 nM (active); in the assay with TAB109 it was 1000 nM (active); in the assay on TAB113, 2510 nM (active).

Turning to `C[C@@H](NCCCc1cccc(C(F)(F)F)c1)c1cccc2ccccc12`, the Potency with N140 was 2820 nM (active); with P93_24 it was 6310 nM (active); in the assay on P94_40 it was 5010 nM (active); with PAD, 2000 nM (active); in the assay on PC15, 11200 nM (active); in the assay with PC26 it was 4780 nM (active). The Potency was 6310 nM (active) in the assay on SC27B, 4470 nM (active) in the assay on TAB109 and 3550 nM (active) in the assay with TAB113.

As to `COc1c(N2CCNC(C)C2)c(F)cc2c(=O)c(C(=O)O)cn(C3CC3)c12` (stereo not drawn), the Potency entry in the assay with N140, with P93_24, with P94_40, in the assay with PAD, with PC15 and in the assay with PC26 was “inactive” in each case. Also, the Potency entry with PC49, in the assay on SC27B and in the assay with TAB113 was “inactive” each time.

As for `Nc1nc(N)c2nc(CNc3ccc(C(=O)NC(CCC(=O)O)C(=O)O)cc3)cnc2n1` (stereo not drawn), the Potency entry in the assay with N140, in the assay on P93_24, in the assay on P94_40, in the assay with PAD, with PC15 and in the assay on PC26 was “inactive” each time. The Potency entry with PC49, with SC27B, in the assay with TAB109 and in the assay on TAB113 was “inactive” each time.

In the case of `CC[C@H](NC(C)C)[C@H](O)c1ccc(O)c2[nH]c(=O)ccc12`, the Potency result in the assay with N140, with P93_24, in the assay with P94_40, in the assay on PAD, in the assay with PC15 and with PC26 was “inactive” throughout. The Potency entry with PC49, with SC27B, in the assay on TAB109 and with TAB113 was “inactive” throughout.

For `CCOCC(O)COc1ccc(NC(=O)CC[S+](C)C)cc1` (stereo not drawn), the Potency result in the assay on N140, in the assay on P93_24, in the assay with P94_40, with PAD, in the assay on PC15 and in the assay with PC26 was “inactive” each time. Besides, the Potency entry in the assay with PC49, with SC27B, in the assay with TAB109 and in the assay with TAB113 was “inactive” each time.

In the case of `CN(C)c1ccc(C(=C2C=CC(=[N+](C)C)C=C2)c2ccc(N(C)C)cc2)cc1`, the Potency with N140 is 355 nM (active); in the assay with P93_24 it was 316 nM (active); in the assay with P94_40 it was 282 nM (active); in the assay with PAD, 355 nM (active); in the assay with PC15, 708 nM (active); in the assay on PC26, 849 nM (active). For the same compound, the Potency is 1780 nM (active) in the assay with PC49, 501 nM (active) in the assay on SC27B, 224 nM (active) in the assay with TAB109 and 355 nM (active) in the assay on TAB113.

As for `NC(=O)N1c2ccccc2CC(=O)c2ccccc21`, the Potency result in the assay on N140, in the assay with P93_24, with P94_40, with PAD, in the assay on PC15 and with PC26 was “inactive” throughout. Also, the Potency entry with PC49, with SC27B, with TAB109 and with TAB113 was “inactive” each time.

For `CC(C)NCC(O)c1ccc(NS(C)(=O)=O)cc1` (stereo not drawn), the Potency result in the assay with N140, with P93_24, in the assay with P94_40, in the assay on PAD, in the assay on PC15 and in the assay on PC26 was “inactive” in each case. In addition, the Potency result with PC49, with SC27B, with TAB109 and with TAB113 was “inactive” throughout.

For `CCC(C)(C)c1ccc(CC(C)CN2C[C@@H](C)O[C@@H](C)C2)cc1` (stereo partly drawn), the Potency result in the assay on N140, in the assay with P93_24, in the assay with P94_40, in the assay on PAD, with PC15 and in the assay with PC26 was “inactive” in each case. The Potency entry in the assay on PC49, in the assay with SC27B, in the assay with TAB109 and in the assay on TAB113 was “inactive” each time.
